Measurements from PubChem BioAssay (NCI).
Values joined by “and” are separate entries in the source; they are usually repeats but may differ in a detail not shown here. Identical values can stand only once. Compounds without any hit were thinned out: in the full panel of roughly 83,000, 20% have a hit.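 For each line, cells grew in 96-well plates with the test compound present at a single concentration for 48 hours.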 Active and inactive are the calls of the source. How the source made its calls: active means growth percent below 10; inactive means the rest.

Key:
Test in all cases: NCI-60 one-dose screen, 48 h (100 = growth as untreated, 0 = no growth, -100 = all killed)
T-47D breast = settings: 10 µM unless noted
BT-549 breast = test system: BT-549 breast
MDA-MB-435 melanoma = test system: MDA-MB-435 melanoma
MCF7 breast = test system: MCF7 breast
HCT-116 colon = test system: HCT-116 colon
HCC-2998 colon = test system: HCC-2998 colon
KM12 colon = test system: KM12 colon
SW-620 colon = test system: SW-620 colon

Measured: growth

Cc1cc(O)c(C(C)C)cc1N
inactive: T-47D breast 16.1% and 71.8% | BT-549 breast; 10 µM unless noted 109% and 98.1% | MDA-MB-435 melanoma; 10 µM unless noted 117% and 98.9% | MCF7 breast; 10 µM unless noted 94.3% and 92.7% | HCT-116 colon; 10 µM unless noted 87.2% and 104% | HCC-2998 colon; 10 µM unless noted 105% and 94.2% | KM12 colon; 10 µM unless noted 110% and 114%

CC(C)Oc1ccc2cc(-c3nn(CC4CCNCC4)c4ncnc(N)c34)ccc2c1
92.1% (inactive) and -86.6% (active): MDA-MB-435 melanoma; 10 µM unless noted
77.7% (inactive) and -13.5% (active): HCC-2998 colon; 10 µM unless noted
77.8% (inactive) and -8.43% (active): T-47D breast
91.7% (inactive) and 1.44% (active): SW-620 colon; 10 µM unless noted
inactive: MCF7 breast; 10 µM unless noted 83.6% and 15.2%
50.4% (inactive) and 9.14% (active): HCT-116 colon; 10 µM unless noted

COc1ccc(-c2ncnc3c2ncn3C/C=C/CCl)cc1
inactive: T-47D breast 67.9% and 92.5% | MDA-MB-435 melanoma; 10 µM unless noted 57.8% and 81.6% | SW-620 colon; 10 µM unless noted 61.1% and 74.7% | MCF7 breast; 10 µM unless noted 40.2% and 55.6% | HCT-116 colon; 10 µM unless noted 46.6% and 76.8% | HCC-2998 colon; 10 µM unless noted 91.2% and 95.4% | KM12 colon; 10 µM unless noted 85.4% and 102%

O=C1c2c(O)cc(O)cc2OC(c2ccc(O)c(O)c2)C1O (stereo not drawn)
inactive: T-47D breast 103% | MDA-MB-435 melanoma; 10 µM unless noted 111% | MCF7 breast; 10 µM unless noted 102% | KM12 colon; 10 µM unless noted 114%

O=C(O)c1cc(C(=O)O)cc([N+](=O)[O-])c1
inactive: BT-549 breast; 10 µM unless noted 102% | MDA-MB-435 melanoma; 10 µM unless noted 99% | SW-620 colon; 10 µM unless noted 107% | MCF7 breast; 10 µM unless noted 104% | HCT-116 colon; 10 µM unless noted 101% | HCC-2998 colon; 10 µM unless noted 110% | KM12 colon; 10 µM unless noted 109%

Cc1ccc(S(=O)(=O)Nc2ccc3cc([N+](=O)[O-])ccc3c2[N+](=O)[O-])cc1
inactive: BT-549 breast; 10 µM unless noted 92.3% and 95.5% | MDA-MB-435 melanoma; 10 µM unless noted 63.3% and 91.7% | SW-620 colon; 10 µM unless noted 91.9% and 93.4% | MCF7 breast; 10 µM unless noted 89.7% and 97.2% | HCT-116 colon; 10 µM unless noted 83.8% and 80.7% | HCC-2998 colon; 10 µM unless noted 73.9% and 95.8% | KM12 colon; 10 µM unless noted 73.5% and 91.6%

O=c1c2ccccc2nc2n1Cc1nc3ccccc3c(=O)n1C2
inactive: BT-549 breast; 10 µM unless noted 89.8% and 94.1% | MDA-MB-435 melanoma; 10 µM unless noted 93.5% and 101% | SW-620 colon; 10 µM unless noted 97.3% and 103% | MCF7 breast; 10 µM unless noted 84.5% and 97.9% | HCT-116 colon; 10 µM unless noted 111% and 94.6% | HCC-2998 colon; 10 µM unless noted 106% and 104% | KM12 colon; 10 µM unless noted 99.6% and 101%

C=C1C(=O)O[C@H]2[C@H]1CC/C(COC(=O)NC1CCC(O)CC1)=C\CC[C@@]1(C)O[C@@H]21 (stereo partly drawn)
inactive: T-47D breast 59.6% and 47.6% | MDA-MB-435 melanoma; 10 µM unless noted 58.4% and 54.8% | SW-620 colon; 10 µM unless noted 27.4% and 30.1% | MCF7 breast; 10 µM unless noted 75.2% and 66.7% | HCT-116 colon; 10 µM unless noted 41.5% and 33% | KM12 colon; 10 µM unless noted 96.8% and 97.9%

O=C(CN1CCN(c2cc3c(cc2F)c(=O)c(C(=O)O)cn3C2CC2)CC1)Nc1ccc(Cl)cc1
inactive: BT-549 breast; 10 µM unless noted 55.8% | MDA-MB-435 melanoma; 10 µM unless noted 88.4% and 92.1% | SW-620 colon; 10 µM unless noted 101% and 110% | MCF7 breast; 10 µM unless noted 94.3% and 96.4% | HCT-116 colon; 10 µM unless noted 73.1% and 99.7% | HCC-2998 colon; 10 µM unless noted 85.8% and 103% | KM12 colon; 10 µM unless noted 82.9% and 93.9%

N#CCCOc1ccccc1
inactive: BT-549 breast; 10 µM unless noted 88.2% | MDA-MB-435 melanoma; 10 µM unless noted 96.4% | SW-620 colon; 10 µM unless noted 106% | MCF7 breast; 10 µM unless noted 94.1% | HCT-116 colon; 10 µM unless noted 106% | HCC-2998 colon; 10 µM unless noted 110% | KM12 colon; 10 µM unless noted 106%

CN(C)c1ccc(C(Cc2ccc3ccccc3n2)Cc2ccc3ccccc3n2)cc1
-3.35% (active) and 93.1% (inactive): BT-549 breast; 10 µM unless noted
inactive: MDA-MB-435 melanoma; 10 µM unless noted 32.7% and 87.1% | SW-620 colon; 10 µM unless noted 48.1% and 79.3% | MCF7 breast; 10 µM unless noted 40.8% and 68% | HCT-116 colon; 10 µM unless noted 15.4% and 51.6% | HCC-2998 colon; 10 µM unless noted 35% and 91.1% | KM12 colon; 10 µM unless noted 42.1% and 81%

CNC(=O)c1cccnc1
inactive: BT-549 breast; 10 µM unless noted 101% | MDA-MB-435 melanoma; 10 µM unless noted 105% | SW-620 colon; 10 µM unless noted 106% | MCF7 breast; 10 µM unless noted 105% | HCT-116 colon; 10 µM unless noted 103% | HCC-2998 colon; 10 µM unless noted 110% | KM12 colon; 10 µM unless noted 110%

NC(=S)N/N=C(\c1ccc(Br)cc1)C1CC1
inactive: BT-549 breast; 10 µM unless noted 99.6% and 106% | MDA-MB-435 melanoma; 10 µM unless noted 92% and 91.9% | SW-620 colon; 10 µM unless noted 79.7% and 71.1% | MCF7 breast; 10 µM unless noted 24.4% and 20.6% | HCC-2998 colon; 10 µM unless noted 97.2% and 93.9%
active: HCT-116 colon; 10 µM unless noted 7.26% and 2.42%

CC(C)(C)c1cc(NC(=O)Cc2ccc(-c3cnc4cc(-c5cnn(CCN6CCOCC6)c5)ccc4n3)cc2)no1
inactive: BT-549 breast; 10 µM 22% | BT-549 breast; 30 µM 32.9% | MDA-MB-435 melanoma; 10 µM 19.1% | MDA-MB-435 melanoma; 30 µM 19.6% | SW-620 colon; 10 µM 15.5% | SW-620 colon; 30 µM 18.8% | MCF7 breast; 10 µM 35.4% | MCF7 breast; 30 µM 33.8% | HCT-116 colon; 10 µM 14.9% | HCT-116 colon; 30 µM 24.3% | HCC-2998 colon; 10 µM 40.3% | HCC-2998 colon; 30 µM 39.4%

CC(=O)Oc1cc(C(=O)O)cc(OC(C)=O)c1OC(C)=O
inactive: BT-549 breast; 10 µM unless noted 110% and 102% | MDA-MB-435 melanoma; 10 µM unless noted 116% and 106% | SW-620 colon; 10 µM unless noted 103% and 107% | MCF7 breast; 10 µM unless noted 102% and 93% | HCT-116 colon; 10 µM unless noted 100% and 90.3% | HCC-2998 colon; 10 µM unless noted 102% and 100% | KM12 colon; 10 µM unless noted 112% and 106%

O=C1CCN(Cc2ccccc2)C(=S)N1
inactive: T-47D breast 113% and 103% | MDA-MB-435 melanoma; 10 µM unless noted 108% and 105% | MCF7 breast; 10 µM unless noted 119% and 86% | HCT-116 colon; 10 µM unless noted 103% and 106% | HCC-2998 colon; 10 µM unless noted 98.8% and 99.9% | KM12 colon; 10 µM unless noted 104% and 105%

CCOc1ccc2c(S(=O)(=O)O)cccc2c1[N+](=O)[O-]
inactive: T-47D breast 114% and 111% | MDA-MB-435 melanoma; 10 µM unless noted 108% and 106% | MCF7 breast; 10 µM unless noted 107% and 104% | HCT-116 colon; 10 µM unless noted 101% | HCC-2998 colon; 10 µM unless noted 109% | KM12 colon; 10 µM unless noted 98.1% and 103%

Cn1c(=O)n(-c2ccc(C(C)(C)C#N)cc2)c2c3cc(-c4cnc5ccccc5c4)ccc3ncc21
active: T-47D breast -12.2% and -4.13% | MDA-MB-435 melanoma; 10 µM unless noted 2.94% and 5.92% | MCF7 breast; 10 µM unless noted 4.64% and -3.88% | HCC-2998 colon; 10 µM unless noted 1.76% and 7.09% | KM12 colon; 10 µM unless noted 3.33% and -9.75%
inactive: HCT-116 colon; 10 µM unless noted 16.8% and 13%

CCC(=O)C(CC)c1cccc(OC)c1 (stereo not drawn)
inactive: BT-549 breast; 10 µM unless noted 105% | MDA-MB-435 melanoma; 10 µM unless noted 101% | SW-620 colon; 10 µM unless noted 105% | MCF7 breast; 10 µM unless noted 104% | HCT-116 colon; 10 µM unless noted 104% | HCC-2998 colon; 10 µM unless noted 112% | KM12 colon; 10 µM unless noted 111%

CCOc1ccc2nc3cc(N)ccc3c(N)c2c1
active: T-47D breast 7.14% and -4.55%
inactive: MDA-MB-435 melanoma; 10 µM unless noted 91.7% and 98.2% | SW-620 colon; 10 µM unless noted 46.1% and 50% | MCF7 breast; 10 µM unless noted 16.8% | HCT-116 colon; 10 µM unless noted 46.4% and 29.6% | KM12 colon; 10 µM unless noted 45.1% and 31.5%

CCc1ccccc1-n1c(N)c(C#N)c(-c2ccc(OC)c(OC)c2)c(C#N)c1=O
active: BT-549 breast; 100 µM -17.8%
inactive: BT-549 breast; 10 µM 109% | MDA-MB-435 melanoma; 10 µM 113% | MDA-MB-435 melanoma; 100 µM 82.5% | SW-620 colon; 10 µM 116% | SW-620 colon; 100 µM 86.4% | MCF7 breast; 10 µM 115% | MCF7 breast; 100 µM 10.4% | HCT-116 colon; 10 µM 110% | HCT-116 colon; 100 µM 27.8% | KM12 colon; 10 µM 99.3% | KM12 colon; 100 µM 45.6%

COc1cc(C(=O)N/N=C/c2ccc(N(C)C)cc2)cc(OC)c1OC
inactive: SW-620 colon; 10 µM unless noted 26.2% | MCF7 breast; 10 µM unless noted 18.3% | HCT-116 colon; 10 µM unless noted 10.1% | HCC-2998 colon; 10 µM unless noted 12% | KM12 colon; 10 µM unless noted 17%
active: BT-549 breast; 10 µM unless noted -2.93% | MDA-MB-435 melanoma; 10 µM unless noted -11.9%

CCN(CC)C(=O)c1cccnc1
inactive: BT-549 breast; 10 µM unless noted 98.5% | MDA-MB-435 melanoma; 10 µM unless noted 97.9% | SW-620 colon; 10 µM unless noted 106% | MCF7 breast; 10 µM unless noted 108% | HCT-116 colon; 10 µM unless noted 105% | HCC-2998 colon; 10 µM unless noted 109% | KM12 colon; 10 µM unless noted 104%

CC(C)C(=O)Nc1ccc([N+](=O)[O-])c(C(F)(F)F)c1
inactive: BT-549 breast; 10 µM unless noted 84.7% and 85.9% | MDA-MB-435 melanoma; 10 µM unless noted 87% and 99.6% | SW-620 colon; 10 µM unless noted 93.8% and 96.5% | MCF7 breast; 10 µM unless noted 102% and 90% | HCT-116 colon; 10 µM unless noted 94.8% and 92.8% | HCC-2998 colon; 10 µM unless noted 97.2% and 106% | KM12 colon; 10 µM unless noted 89.3% and 98.4%
